Assay outcomes: PubChem BioAssay, National Center for Advancing Translational Sciences (NCATS)
NIH3T3 tox: kills NIH 3T3 cells; Potency, µM (series often up to 96.7 µM), for the others: at the top dose activity change, negative = cytotoxicity, most hits filed as inhibitors; 4.3% of 94,000 active; NIH 3T3 viability, CellTiter-Glo ATP luminescence, 48-72 h; AID 1345082; note: nearly all actives have a fitted effect of over 55% in size
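First NIH 3T3 cells are plated at 400 cells/well; next compound is pinned in; then plates incubate 48 or 72 hr at 37 °C; finally CellTiter-Glo is added and luminescence read after 10 min.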
SNCA expr inh: SNCA gene expression inhibition. AID 1671194. 0.17% of 140,000 active. Potency, µM (titrated, usually from 57.2 µM), for inactives: at the highest dose activity change, negative = inhibition, hits mostly inhibitors. HEK-293 SNCA-luciferase knock-in, luminescence, 24 h;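 note: plate controls were DMSO cells for no effect and cell-free wells for full effect; nearly all actives have a fitted effect of over 45% in size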
HEK293 viab: counter-screen for SNCA expression inhibitors: cell viability. Potency, µM (top dose mostly 57.1 µM), inactives show at the highest dose activity change, negative = cytotoxicity, hits mostly cytotoxic. HEK-293-SNCA-luc viability, GF-AFC fluorescence, 24 h. 0.12% of 150,000 active;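 note: 0% = DMSO-treated cells and -100% = medium-only wells without cells; nearly all actives have a fitted effect of over 30% in size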
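Cytotoxicity counterscreen: after 24 h compound treatment of genome-edited SNCA-luciferase HEK-293 cells, live-cell protease substrate GF-AFC read by fluorescence after 30 min; activity scaled between DMSO (0%) and medium-only (-100%), curves Hill-fitted.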
NPR1 antag: antagonists of human natriuretic peptide receptor Npr1; P16066; HEK293 hNpr1 GloSensor cGMP, ANP-stimulated luminescence; Potency, µM (top dose mostly 46.3 µM), for inactives: at the top dose activity change, negative = inhibition, most hits filed as inhibitors; 1.6% of 76,000 active; AID 1347048; calls by dose curve; note: nearly all actives have a fitted effect of over 60% in size
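Compound pre-incubated 30 min at room temperature on GloSensor-loaded HEK293 cells stably carrying hNpr1 and the pGS-40F cGMP biosensor. Stimulation uses hNppA at 0.1 nM final; luminescence is taken at baseline and 20 min post-agonist.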
Luciferase inh: inhibitors of firefly (Photinus pyralis) luciferase; Potency, µM (series often up to 115 µM), actives largely listed as inhibitors; 2.5% of 76,000 active; AID 1347043; P08659; purified P. pyralis luciferase, luminescence, biochemical; note: nearly all actives have a fitted effect of over 65% in size
Target sequence (P08659 whole entry, looked up): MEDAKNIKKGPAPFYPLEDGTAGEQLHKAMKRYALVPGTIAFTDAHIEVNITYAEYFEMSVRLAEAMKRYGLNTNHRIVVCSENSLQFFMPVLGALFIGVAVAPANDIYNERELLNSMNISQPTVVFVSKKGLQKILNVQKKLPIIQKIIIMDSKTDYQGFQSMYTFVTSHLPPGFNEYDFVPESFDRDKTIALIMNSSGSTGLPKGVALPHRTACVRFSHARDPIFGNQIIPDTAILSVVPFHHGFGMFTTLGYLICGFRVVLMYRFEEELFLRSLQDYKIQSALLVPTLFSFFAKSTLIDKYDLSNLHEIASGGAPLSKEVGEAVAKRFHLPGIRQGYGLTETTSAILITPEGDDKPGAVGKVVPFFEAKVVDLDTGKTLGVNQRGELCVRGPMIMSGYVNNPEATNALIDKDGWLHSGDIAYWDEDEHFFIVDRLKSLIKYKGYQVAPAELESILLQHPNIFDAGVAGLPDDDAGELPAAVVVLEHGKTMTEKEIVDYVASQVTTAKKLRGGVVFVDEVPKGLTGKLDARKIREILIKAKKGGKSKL
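Biochemical qHTS: compound (6-point titration) added to 10uM D-luciferin plus 10uM ATP in Tris acetate pH 7.5 buffer with Mg, Tween-20 and BSA, then purified enzyme at 10nM; light output imaged.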
HEK cytotox: cytotoxic compounds in HEK 293 cells; HEK 293 viability, ATP luminescence (CellTiter-Glo), 48-72 h; Potency, µM (highest dose often 115 µM), inactives show top-dose activity change, negative = cytotoxicity, actives largely listed as inhibitors; 6.6% of 94,000 active; AID 1345083; note: nearly all actives have a fitted effect of over 60% in size
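Viability of HEK 293 cells, plated at 250 cells/well, was judged by cellular ATP after compound treatment for 48 or 72 hr. Luminescence was imaged 10 min after CellTiter-Glo addition at room temperature.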
Numbers without * were called inactive; ! = a repeat was not active; [ ] = dose if it differs, or a comment. This is a sample that favours compounds with a hit; in the whole collection about 7.4% have one here. Unless noted, calls come from the whole dose curve; as a rule, active = well fitted curve in the direction sought with a large enough effect; inconclusive = small, poorly fitted or top-dose-only effect, or another doubt; inactive = no such curve, though single readings can be large; an effect the other way counts as inactive or inconclusive. Unless noted, % is set by controls: 0 for no effect and ±100 for the full control effect; potency is the fitted concentration of half-maximal effect.

How did CCc1nc2c(c(-c3ccc(Cl)cc3)n1)CCN(Cc1ccc(C#N)cc1)CC2 do in these assays?
NIH3T3 tox: inconclusive; SNCA expr inh: -2%; HEK293 viab: -11%; NPR1 antag: 7%; Luciferase inh: inactive; HEK cytotox: 40µM*

How did CCCNC(=O)[C@@H]1Cc2cn(Cc3cccnc3)c3cccc(c23)[C@H](CC(C)C)N1 do in these assays?
NIH3T3 tox: 89µM*; SNCA expr inh: inconclusive; HEK293 viab: inconclusive; NPR1 antag: -2%[70.6 µM]; Luciferase inh: inactive; HEK cytotox: inconclusive

How did COc1ncccc1-c1n[nH]c2c1CC(=O)N(c1ccccc1)C2 do in these assays?
NIH3T3 tox: inconclusive; SNCA expr inh: -25%[87.6 µM]; HEK293 viab: 2%[87.6 µM]; NPR1 antag: -1%[70.6 µM]; Luciferase inh: inactive; HEK cytotox: 2%[172 µM]

How did CC(C)c1nc2nccc(-c3ccccc3)n2n1 do in these assays?
NIH3T3 tox: 0%; SNCA expr inh: 10%; HEK293 viab: 0%; NPR1 antag: -2%; Luciferase inh: inactive; HEK cytotox: 13%

How did O[C@H]1CN[C@H](c2nc(-c3ccc(OC(F)(F)F)cc3)no2)C1 do in these assays?
NIH3T3 tox: -26%[174 µM]; SNCA expr inh: 113%[87.6 µM]; HEK293 viab: 9%[87.6 µM]; NPR1 antag: -18%[70.6 µM]; Luciferase inh: 32µM*; HEK cytotox: inconclusive

How did O=C(NCC1CC1)c1ccc2c(c1)OCCN(c1ccccc1)C2 do in these assays?
NIH3T3 tox: inconclusive; SNCA expr inh: 30%[87.6 µM]; HEK293 viab: 5%[87.6 µM]; NPR1 antag: -4%[70.6 µM]; Luciferase inh: inactive; HEK cytotox: 11µM*

Results for COc1ccccc1-c1cccc(CN2CCCC(C(=O)Nc3cccc(Cl)c3)C2)c1 (stereo not given) ?
NIH3T3 tox: 16µM*; SNCA expr inh: inconclusive; HEK293 viab: inconclusive; HEK cytotox: 25µM*

Results for CN(C)c1nccnc1OC1CCN(C(=O)CCCc2ccccc2)C1 (stereo not given) ?
NIH3T3 tox: -11%; SNCA expr inh: 111%; HEK293 viab: -12%; NPR1 antag: 1%; Luciferase inh: inconclusive; HEK cytotox: 79µM*

Results for Cc1c(Cl)cccc1NC(=O)CN1C(=O)NC2(CCCCC2)C1=O ?
NIH3T3 tox: -33%; SNCA expr inh: -29%; HEK293 viab: 7%; NPR1 antag: -6%; Luciferase inh: inactive; HEK cytotox: -27%

Results for CNC(=O)CCn1ncc2cc(OC3CCc4cccc(-c5ccnn5C)c43)ccc21 (stereo not given) ?
NIH3T3 tox: inconclusive; SNCA expr inh: -19%[87.6 µM]; HEK293 viab: -10%[87.6 µM]; NPR1 antag: 5%[70.6 µM]; Luciferase inh: inactive; HEK cytotox: inconclusive

Results for O=C(CCc1ccccc1)N1CCC(n2cc(-c3nc(-c4ccccc4)no3)nn2)C1 (stereo not given) ?
NIH3T3 tox: -28%; SNCA expr inh: 32%; HEK293 viab: 4%; NPR1 antag: 0%; Luciferase inh: inactive; HEK cytotox: inconclusive

How did CCCn1cnc2c1CN(S(C)(=O)=O)[C@H](C(=O)OC)C2 do in these assays?
NIH3T3 tox: -13%[174 µM]; SNCA expr inh: -6%[87.6 µM]; HEK293 viab: -5%[87.6 µM]; NPR1 antag: 0%[70.6 µM]; Luciferase inh: inactive; HEK cytotox: 3%[172 µM]

How did CC(C)c1nc(-c2ccc(OC3CCN(C(=O)c4ccoc4)C3)cc2)no1 (stereo not given) do in these assays?
NIH3T3 tox: inconclusive; SNCA expr inh: 0%; HEK293 viab: 17%; HEK cytotox: 32µM*

How did Cc1ccc(C(=O)N2CCC3(CC2)CC(c2cccc(C(F)(F)F)c2)=NO3)cc1 do in these assays?
NIH3T3 tox: inconclusive; SNCA expr inh: -24%; HEK293 viab: -2%; NPR1 antag: -26%; Luciferase inh: inactive; HEK cytotox: 45µM*!

Results for CC(=O)N1CC2(Cc3ccccc31)CN(C(=O)Cc1ccccn1)C2 ?
NIH3T3 tox: -13%[138 µM]; SNCA expr inh: -18%[87.6 µM]; HEK293 viab: 6%[87.6 µM]; NPR1 antag: -6%[70.6 µM]; Luciferase inh: inactive; HEK cytotox: -6%[172 µM]

Results for CCc1cc(NC(CCO)c2ccccc2)n2nc(C)c(C)c2n1 (stereo not given) ?
NIH3T3 tox: -30%; SNCA expr inh: 24%; HEK293 viab: 1%; NPR1 antag: -14%; Luciferase inh: inactive; HEK cytotox: inconclusive

How did O=C1NC(=NC2CCCC2)C2(CCN(Cc3ccccc3)C2)N1c1cccnc1 (stereo not given) do in these assays?
NIH3T3 tox: inconclusive; SNCA expr inh: 2%; HEK293 viab: -2%; HEK cytotox: 0%

What do the screens show for `Cc1noc(C)c1S(=O)(=O)N[C@@H]1C[C@H](Cn2cc(-c3cccnc3)nn2)[C@@H](O)[C@H]1O`?
NIH3T3 tox: 22µM*; SNCA expr inh: 10%; HEK293 viab: 4%; NPR1 antag: -2%; Luciferase inh: inactive; HEK cytotox: 40µM*

How did CC1(C(=O)NCCCN2CCCc3ccccc32)CCCCC(=O)N1 (stereo not given) do in these assays?
NIH3T3 tox: -20%; SNCA expr inh: 39%; HEK293 viab: -3%; NPR1 antag: -5%; Luciferase inh: inactive; HEK cytotox: inconclusive

What do the screens show for `COCCN1CCNc2cc(NCc3ccccc3)ncc2C1`?
NIH3T3 tox: inconclusive; SNCA expr inh: 44%[87.6 µM]; HEK293 viab: -15%[87.6 µM]; NPR1 antag: 1%[70.6 µM]; Luciferase inh: inactive; HEK cytotox: inconclusive

What do the screens show for `O=C(NCC1CN(CC2CC2)CC12CN(c1ccccc1)C2)c1ccccc1` (stereo not given)?
NIH3T3 tox: 89µM*; SNCA expr inh: inconclusive; HEK293 viab: -21%[87.6 µM]; NPR1 antag: -16%[70.6 µM]; Luciferase inh: inactive; HEK cytotox: inconclusive

What do the screens show for `CN[C@@H](CO)C(=O)NCc1nc(-c2cccc(F)c2)c(-c2ccccn2)[nH]1`?
NIH3T3 tox: 1%; SNCA expr inh: 1%; HEK293 viab: -4%; NPR1 antag: -2%; Luciferase inh: inactive; HEK cytotox: inconclusive

What do the screens show for `O=C1NCCC[C@@H]1NC(=O)[C@H]1CN(C(=O)c2cccs2)CCN1C(=O)c1cccs1`?
NIH3T3 tox: -12%; SNCA expr inh: 4%; HEK293 viab: 6%; NPR1 antag: 3%; Luciferase inh: inactive; HEK cytotox: -13%

How did C[C@H](O)c1c(-c2ccc(Cl)cc2)noc1C(=O)NC1CC1 do in these assays?
NIH3T3 tox: inconclusive; SNCA expr inh: 18%[87.6 µM]; HEK293 viab: 2%[87.6 µM]; NPR1 antag: -8%[70.6 µM]; Luciferase inh: inactive; HEK cytotox: 112µM*

How did Cc1ccc(CS(=O)(=O)c2ncc(Cl)c(C(=O)Nc3nnc(C(C)C)s3)n2)cc1 do in these assays?
SNCA expr inh: inconclusive; HEK293 viab: 25µM*

How did O=C(c1ccc(Cl)cc1)N1CCC2(CC1)C(=O)Nc1ccccc12 do in these assays?
NIH3T3 tox: 1%; SNCA expr inh: 7%; HEK293 viab: -11%; HEK cytotox: -17%

What do the screens show for `Cc1ccc(C2Cn3nnc(C(=O)N4CCC(C(=O)NC5CCN(C)CC5)CC4)c3CO2)cc1` (stereo not given)?
NIH3T3 tox: inactive; SNCA expr inh: 38%; HEK293 viab: 7%; NPR1 antag: -2%; Luciferase inh: inconclusive; HEK cytotox: -4%

How did O=C(c1ccc(C(F)(F)F)cc1)N1CCCN(c2ccnc3ccnn23)CC1 do in these assays?
NIH3T3 tox: inconclusive; SNCA expr inh: -23%; HEK293 viab: -6%; HEK cytotox: 22µM*

How did c1cc(-c2cc3c(ccn3Cc3ccncc3)c(N3CCOCC3)n2)c2cn[nH]c2c1 do in these assays?
NIH3T3 tox: 14µM*; SNCA expr inh: -14%[87.6 µM]; HEK293 viab: -23%[87.6 µM]; NPR1 antag: -18%[70.6 µM]; Luciferase inh: inactive; HEK cytotox: 89µM*
